Measured values from PubChem BioAssay AID393 (SGCOxCompounds, 2006).
Active and inactive are the calls of the source. No rule for the calls is given here.

target: Serine/threonine-protein kinase pim-1 (Homo sapiens) (UniProt P11309); assay: compound-induced PIM1 thermal stabilization – biophysical, human, melting temperature shift (AID 393); details: Thermal shift assay, active compounds read high; at 10 µM, protein 2 µM, buffer 10 mM PIPES, pH 6.5, NaCl 150 mM unless noted
Sequence (P11309 whole entry, looked up): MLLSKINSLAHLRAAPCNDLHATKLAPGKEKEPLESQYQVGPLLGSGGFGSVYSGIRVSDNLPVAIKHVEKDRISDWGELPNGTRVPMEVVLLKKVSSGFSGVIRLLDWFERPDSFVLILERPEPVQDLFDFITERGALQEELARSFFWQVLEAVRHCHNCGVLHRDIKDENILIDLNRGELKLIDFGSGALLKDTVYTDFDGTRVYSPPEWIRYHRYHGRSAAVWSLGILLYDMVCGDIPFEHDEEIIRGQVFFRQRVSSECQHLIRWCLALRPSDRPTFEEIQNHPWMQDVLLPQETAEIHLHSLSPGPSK

Tm shift, active:
CC(=O)c1cccc(-c2cnc3ccc(NC4CCOCC4)nn23)c1 5.71 Celsius, COc1cccc(-c2cnn3ccc(Nc4cccc(Cl)c4)nc23)c1 6.16 Celsius, CCC(CO)Nc1ccc2ncc(-c3ccc(O)cc3)n2n1 (centres undefined) 6.96 Celsius, CC(=O)c1cccc(-c2cnc3ccc(NCC4CC4)nn23)c1 6.41 Celsius [at 5 µM, protein 1 µM, buffer 10 mM HEPES], COc1cc(/C=C/C(=O)CC(=O)/C=C/c2ccc(O)c(OC)c2)ccc1O 4.2 Celsius [at 10 µM, protein 2 µM, buffer 10 mM Na Citrate, pH 6.5, NaCl 150 mM], COCCNc1ccc2ncc(-c3cccc(C(C)=O)c3)n2n1 4.92 Celsius, O=S(=O)(c1cccc2c(Cl)cccc12)N1CCCNCC1 3.27 Celsius [at 10 µM, protein 3 µM, buffer 10 mM HEPES], CCN1/C(=C/C(C)=O)Sc2ccc(OC)cc21 6.4 Celsius [at 10 µM, protein 2 µM, buffer 10 mM Na Citrate, pH 6.5, NaCl 150 mM], c1csc(-c2cnc3ccc(NCC4CC4)nn23)c1 4.75 Celsius [at 5 µM, protein 1 µM, buffer 10 mM HEPES]
